Source: PubChem (The Scripps Research Institute Molecular Screening Center)
TLR4-MyD88 inh: TLR4-MyD88 interaction inhibition. O00206. Cell-based TLR4-MyD88 binding inhibition assay. inhibition, % at 10 µM. hit rate 0.06% among 16,000; in the data active = inhibition above about 45%
PME-1 Maybr inh: PME-1 (human) inhibition, Maybridge primary screen; Q9Y570; hit rate 0.5% among 16,000; recombinant PME-1, FP-Rh probe fluorescence polarization; inhibition, % at 9 µM; AID 2291; in the data active = inhibition above about 30%
Target sequence (Q9Y570 whole entry, looked up): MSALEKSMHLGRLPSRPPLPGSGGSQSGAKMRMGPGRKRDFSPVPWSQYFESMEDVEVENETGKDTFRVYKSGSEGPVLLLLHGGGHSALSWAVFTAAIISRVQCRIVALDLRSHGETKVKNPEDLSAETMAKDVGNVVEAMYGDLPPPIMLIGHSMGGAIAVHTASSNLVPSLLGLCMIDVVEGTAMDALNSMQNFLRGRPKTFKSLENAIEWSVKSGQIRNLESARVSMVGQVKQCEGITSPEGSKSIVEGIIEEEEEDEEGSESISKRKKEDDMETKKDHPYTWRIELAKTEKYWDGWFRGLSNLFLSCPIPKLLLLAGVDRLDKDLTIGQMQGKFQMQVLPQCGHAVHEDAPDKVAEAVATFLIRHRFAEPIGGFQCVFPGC
OPRK1 antag MB: antagonists of human kappa opioid receptor OPRK1, Maybridge library; P41145; OPRK1 cells, antagonist mode, fluorescence readout; inhibition, % at 9 µM; hit rate 0.4% among 16,000; AID 652031; in the data active = inhibition above about 50%
rat GALR2 ag: GALR2 (rat) receptor agonism; activation, % at 10 µM; hit rate 0.5% among 16,000; O08726; AID 833; cell-based GALR2 agonist screen; in the data active = activation above about 15%
S1P1 agonist: activates the human S1P1 receptor; S1P1 agonist cell-based reporter assay; activation, % at 4.5 µM; hit rate 1.5% among 16,000; in the data active = activation above about 80%
* = called active by the depositor; . = no result given. Sampled rows, rich in hits. Any-hit rate of the full collection: about 2.8%.

SMILES	TLR4-MyD88 inh	PME-1 Maybr inh	OPRK1 antag MB	rat GALR2 ag	S1P1 agonist
N#C/C(=C\c1ccc(Cl)c(Cl)c1)c1ccc(NC(N)=O)cc1	-196.2	-4.4	-200.9	135.4*	-48.1
COC(=O)c1cccc(NC(=O)c2ccccc2)c1	8.4	-0.3	5.8	-6.2	-8.5
O=c1c2ccccc2oc2cc(O)ccc12	-2.3	6.2	-2.6	-3.0	-16.1
Cc1ccc(-c2nc(NC(=O)c3c(C)noc3C)sc2C)cc1Cl	0.6	-3.2	0.0	-9.6	-21.4
CN(C)c1ccc(-n2nnnc2SCc2ccc(Cl)cc2)cc1	-11.3	4.7	58.6*	0.9	-0.6
CCOC(=O)c1cnn(C)c1NC(=O)C(Cl)Cl	2.4	-0.3	-16.5	-9.0	2.7
COc1ccc(-c2cc(C(F)(F)F)n3nc(C4CC4)cc3n2)cc1	-4.9	0.8	19.7	-5.6	85.0*
O=[N+]([O-])C1=Cc2cc(Cl)cc(Cl)c2OC1c1ccc(F)cc1 (configuration not stated)	3.9	0.3	16.8	-12.5	23.8
COc1ccc(-c2cc(C(F)(F)F)nc(N)n2)cc1	-1.9	5.5	-3.7	-3.0	50.4
Cc1ccc(-n2c(N)n[nH]c2=S)cc1	1.0	2.8	9.6	-1.3	-1.5
COc1ccc(-c2cc(C(F)(F)F)n3nc(-c4ccco4)cc3n2)cc1OC	6.6	-14.4	-11.9	26.9*	52.5
Cc1c(Cc2c(Cl)cccc2Cl)c(=O)oc2cc(O)ccc12	-3.5	32.8*	1.3	-8.7	49.0
Cc1nnsc1C(=O)NNS(C)(=O)=O	-12.2	0.8	-12.6	-9.2	-10.9
Cc1cc(C(=O)NCc2ccc3c(c2)OCCCO3)nn1C	2.7	5.5	3.3	-6.0	5.6
Cc1cc2nc(-c3ccccn3)cc(C(F)(F)F)n2n1	2.0	-1.0	-1.1	-6.0	-12.3
COc1ccc(C(=O)Nc2nc(-c3ccc(C)c(Cl)c3)c(C)s2)cc1	1.8	4.7	-5.0	17.5*	10.3
COC(=O)c1sc(SC)c(C#N)c1-c1cccc(C(F)(F)F)c1	2.1	7.1	-19.1	-8.4	16.2
Cn1nc(C(C)(C)C)cc1C(=O)NCc1ccc2c(c1)CCO2	4.2	-1.2	-13.5	-9.4	80.2*
NC(=S)NNC(=O)c1ccc([N+](=O)[O-])cc1	-0.8	1.0	7.9	-7.2	-3.4
Cc1cccc(NC(=O)c2ccc(-c3ccccc3)s2)c1C(=O)O	2.0	5.8	13.0	1.1	-1.5
COc1ccc(-n2ncc(C(=O)NCc3ccc(-c4cccs4)cc3)c2C)cc1	-4.7	-0.6	1.6	-7.2	9.5
CC(=O)c1ccc(C#N)c(SCC(=O)Nc2ccccc2Cl)n1	-7.0	4.1	-10.0	-6.0	-3.8
CCOc1ccc(NC(=O)c2cc(C)n(C)n2)cc1	9.1	-2.6	5.0	-7.8	125.7*
c1ccc2c3c([nH]c2c1)-c1nonc1CC3	0.8	1.0	-15.7	-8.5	-11.9
Cc1cc(C(=O)Nc2ccccc2N2CCCCC2)nn1C	-4.5	-1.5	-13.6	-7.5	-32.0
SMILES	TLR4-MyD88 inh	PME-1 Maybr inh	OPRK1 antag MB	rat GALR2 ag	S1P1 agonist
O=C(COc1ccc(C2SCCS2)cc1)Nc1cc(Cl)cc(Cl)c1	-1.8	123.6*	20.4	-7.0	10.8
COc1ccc(/C=C(\C#N)C(N)=S)cc1	14.1	4.1	0.5	-0.1	108.8*
COc1cc(Cl)ccc1N/N=C(\C#N)C(N)=O	-12.2	4.7	5.6	-2.1	-2.9
CNc1ncnc(NNC(=O)Nc2ccc(OC(F)(F)F)cc2)c1[N+](=O)[O-]	9.1	3.6	2.7	-5.7	-23.7
Cc1cc(C(=O)/C(C#N)=N/Nc2cccc(Cl)c2)n(C(C)(C)C)n1	-12.1	-0.2	19.0	-4.8	88.4*
COC(=O)c1sc(C(F)(F)F)c(-c2ccccc2)c1N	.	-0.8	-5.3	-5.4	98.3*
CC(C)(C)c1ccc(C(=O)c2ncc[nH]2)cc1	15.1	0.9	-3.1	2.2	102.8*
COc1cc([N+](=O)[O-])c(OC)cc1SCc1n[nH]c(=S)n1-c1ccc(C)cc1	-7.1	8.2	76.4*	-1.8	12.4
COc1cc(C(=O)NNC(=O)Nc2c(-c3c(Cl)cccc3Cl)noc2C)cc(OC)c1OC	-5.9	8.8	-13.4	-5.5	7.0
CC(C)(C)c1cc2nc(C(F)(F)F)cc(NNC(=O)Nc3ccc(OC(F)(F)F)cc3)n2n1	-6.5	-105.9	3.0	0.3	82.0*
O=C(Nc1ccc(Cl)cc1Cl)c1cc([N+](=O)[O-])cc2c1-c1ccc([N+](=O)[O-])cc1C2=O	-3.9	1.1	52.7*	-10.9	21.9
COC(=O)c1cccc(NC(=O)NC(=O)c2cccs2)c1	-6.9	1.3	16.6	16.2*	1.5
CC(C)(C)c1cc(C(=O)/C(C#N)=N/Nc2cccc(Cl)c2)no1	-17.1	8.8	0.9	-2.9	108.0*
O=[N+]([O-])c1cc(Br)c(Oc2cncc(Cl)c2)cc1Oc1cncc(Cl)c1	1.4	52.3*	-10.5	-10.4	23.0
N#C/C(=N\Nc1ccc(C(F)(F)F)cc1)S(=O)(=O)c1cccs1	-36.8	11.6	24.9	-12.0	110.4*
COc1ccc(/C(C#N)=C/c2ccc3c(c2)OCO3)cc1	2.6	-1.4	4.5	-5.4	8.7
CC1(C)N=c2ccc([N+](=O)[O-])cc2=N1	-2.5	37.6*	1.2	-6.2	-7.9
CCOC(=O)NC(=O)/C(C#N)=N/Nc1ccccc1	-1.6	6.3	-1.7	-0.4	-2.9
N#C/C(=C\c1cccnc1)C(N)=S	0.4	-2.4	-0.6	-4.5	5.5
